Source: PubChem BioAssay (National Center for Advancing Translational Sciences (NCATS))
FMDV inh: blocks foot and mouth disease virus; FMDV antiviral cell-based qHTS; Potency, µM (top dose mostly 57.9 µM), usual class: inhibitors; 1.2% of 410,000 active; AID 1159524; calls by dose curve; tested in HEK293T cells; note: read-out not given here; nearly all actives have a fitted effect of over 45% in size
HCMV antiviral: inhibitors of human cytomegalovirus; HFF cells, HCMV-luciferase reporter, 72 h; active compounds read low; 4.5% of 410,000 active; activity change, negative = inhibition, % at 57.5 µM; in the data active = activity change below about -60%; inconclusive = no clear call, values can overlap the other calls; inactive = above about -39%
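HFF cells seeded 16 h at 37C, treated with compounds, infected with luciferase-reporter HCMV at MOI 1 PFU/cell; luciferase read at 72 h post infection, normalized to buffer-only and Salinomycin controls.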
Lassa entry inh: Lassa virus entry inhibition | Lassa virus pseudotype entry inhibition, cell reporter | Potency, µM (doses to about 37.9 µM), most hits filed as inhibitors | 1.2% of 300,000 active; calls by dose curve; tested in HEK293 cells; note: nearly all actives have a fitted effect of over 50% in size
HCV inh: HCV inhibition; Potency, µM (top dose mostly 41.8 µM), usual class: inhibitors; AID 651820; 3.4% of 340,000 active; Huh7.5.1 HCVcc-Cre infection, luciferase reporter, 44 h; active = well fitted inhibition curve with a large enough effect; inconclusive = small, poorly fitted or top-dose-only effect, or another doubt; inactive = no such curve, though single readings can be large or run the other way
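Infectious HCV cell culture screen: compound-treated cells (1,000/well, pre-plated 4 h) are infected with HCVcc-Cre at roughly 0.5 moi and grown 44 h. Infection is quantified by luciferase signal after 15 min substrate incubation at room temperature.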
MARV entry inh: inhibitors of Marburg virus binding or cell entry; Marburg virus pseudotyped entry inhibition, cell reporter; Potency, µM (highest dose often 37.8 µM), usual class: inhibitors; 1.8% of 300,000 active; AID 540276; calls by dose curve; tested in HEK293 cells
Numbers stand for hits; – = inactive; ? = inconclusive; · = no result given; ! = repeats disagree. Hits are enriched below; roughly 7.9% of the tested compounds scored in any of these assays.

SMILES	FMDV inh	HCMV antiviral	Lassa entry inh	HCV inh	MARV entry inh
Cc1cc(OCC(=O)OCC(=O)N2c3ccccc3NC(=O)C2(C)C)ccc1Cl	–	–	·	–	·
CN(C(=O)CCn1c(=S)oc2ccccc21)c1ccc(F)cc1	–	-89	·	–	·
O=[N+]([O-])c1ccc(C[n+]2cccc3c4ccccc4ccc32)cc1	–	-81	·	–	·
CCC(C)Sc1nc2c(c(=O)[nH]1)C(c1cccs1)C1=C(CCCC1=O)N2 (centres undefined)	–	-93	·	–	·
O=C(Nc1nc2c(s1)CCc1ccccc1-2)c1ccco1	–	–	–	31.6µM	?
Cc1ccc(SCC(=O)Nc2ccc(-c3nnc(-c4ccco4)o3)cc2)cc1	–	–	?	11µM	?
COc1cc(NC(=O)c2c(F)c(F)c(F)c(F)c2F)c(OC)cc1Cl	?	–	–	11.2µM	?
COc1ccc(Nc2nc(N)nc(CSC(=S)N3CCCCC3)n2)cc1	–	–	·	–	·
Cc1ccc(O)c(NC(=O)c2cc(-c3cccs3)on2)c1	–	?	–	–	8.9µM
Cc1cc([N+](=O)[O-])nn1CC(=O)N(C)C1CCCCC1	–	–	–	–	–
COc1cccc(NC(=O)c2ccc(N3C(=O)C4CC=C(C)CC4C3=O)cc2)c1 (centres undefined)	?	-64	·	?	·
O=C(C1CC1)N1CCC(c2nc(-c3ccc(S(=O)(=O)NCC4CCCO4)cc3)no2)CC1 (centres undefined)	?	-96.5	?	?	?
COc1ccc(NC(=O)C(C)N2c3cccc4cccc(c34)S2(=O)=O)cc1OC (centres undefined)	·	-80	–	6.3µM	?
COc1cc(/C=C/c2cc[n+](C)cc2)ccc1OCC(=O)Nc1ccc(Cl)c(Cl)c1	–	-91	–	–	?
CN(c1ccccc1)S(=O)(=O)c1cccc(NC(=O)CSc2ncn[nH]2)c1	35µM	-68	?	?	?
CCC(CC)COC(=O)C(C#N)c1nc2ccccc2nc1N1CCN(CC)CC1 (centres undefined)	?	–	?	?	5.2µM
Cc1onc(-c2ccccc2)c1C(=O)O/N=C(\N)c1ccc([N+](=O)[O-])o1	?	–	·	11µM	·
CCc1ccc2c(c1)c(=O)c(S(=O)(=O)c1ccccc1)cn2CC(=O)Nc1cc(C)ccc1C	–	–	–	·	–
COc1ccc(C(=O)Nc2ccc(-c3ccc(C)o3)cc2)cc1S(=O)(=O)N1CCOCC1	10µM	-96	7.9µM	2.5µM	13µM
Cc1cc2oc(=O)cc(CN3CCN(Cc4ccccc4)CC3)c2cc1O	–	–	·	11µM	·
O=C(Nc1nc(-c2ccccc2)cs1)c1ccco1	–	–	–	–	–
CCCC(=O)NCCc1cc2c(C)ccc(C)c2[nH]c1=O	–	?	–	–	–
CCc1sc(C(C2C(=O)CC(C)(C)CC2=O)C2C(=O)CC(C)(C)CC2=O)cc1[N+](=O)[O-]	7.9µM	–	–	–	?
COc1ccc(NC(=O)CCN2CCN(c3ccc(F)cc3)CC2)cc1	–	-75.6	·	–	·
Cc1ccc(-c2n[nH]c(=S)c3ccccc23)cc1S(=O)(=O)NCC1CCCO1 (centres undefined)	–	-63	–	?	–
SMILES	FMDV inh	HCMV antiviral	Lassa entry inh	HCV inh	MARV entry inh
CCOC(=O)C1CCN(C(=O)c2ccc(NS(=O)(=O)c3ccc4[nH]c(=O)[nH]c4c3)cc2)CC1	–	–	·	–	·
CCn1cc(CN(C)S(=O)(=O)c2ccc3ccccc3c2)c(C)n1	?	-68.4	?	7.94µM	?
Cc1cc(NC(=O)c2ccc3nccnc3c2)ccc1Br	–	–	–	?	?
CC(=O)Oc1cc(OC(C)=O)c2c(c1)OC(c1ccc(OC(C)=O)c(OC(C)=O)c1)C(OC(C)=O)C2 (centres undefined)	–	·	·	·	·
COc1ccc(O)c(CN2CCN(CCCc3ccccc3)C(CCO)C2)c1 (centres undefined)	–	–	·	–	·
O=C(O)c1cccc(N2C(=O)c3cc([N+](=O)[O-])cc4cc([N+](=O)[O-])cc(c34)C2=O)c1	35µM	–	·	?	·
Cc1cccc(N2CCN(C(=O)C3CCN(C(=O)c4cc5sccc5n4C)CC3)CC2)c1C	?	–	·	·	–
CCCC(=O)N1CCC1(C)C(=O)NS(=O)(=O)c1ccc(C)cc1 (centres undefined)	–	–	·	·	·
Cc1ccnc(NC(c2cc(C)ccc2O)c2ccc3cccnc3c2O)c1 (centres undefined)	–	–	?	·	?
COCCNC(=O)c1cnn2c(C(F)F)cc(-c3ccc(C)cc3)nc12	–	–	·	–	·
COc1cc(OC)c(NC(=O)CCn2cccn2)cc1Cl	–	–	–	·	·
COc1ccc(CN2CCOc3ccc(CN4CCC(Oc5cccnc5)CC4)cc3C2)cc1C	–	·	·	·	·
Cc1noc(C)c1C(=O)N(CC(=O)Nc1ccc(Cl)c(C(F)(F)F)c1)Cc1ccco1	–	–	·	–	·
Cc1ccc(NC(=O)c2cc(NC(=O)c3ccco3)ccc2N2CCOCC2)cc1	–	–	?	12.6µM	–
CCNC(=O)C1(C)CCN(C(=O)c2ccc(OC(F)F)cc2)C1 (centres undefined)	–	–	·	·	·
COc1cc(/C=C2/SC(=S)N(Cc3ccccc3)C2=O)ccc1OCC(=O)O	?	–	–	–	?
CC(C)(C)c1ccc(C(=O)CC(=O)c2cc(Cl)ccc2O)cc1	–	-83.4	?	11.2µM	–
COc1cccc(NC(=O)Nc2cccc(C)n2)c1	–	–	?	–	–
O=[N+]([O-])c1ccc(CSc2nc3ncc(Br)cc3[nH]2)cc1	–	-62.4	·	–	·
COP(=O)(OC)SCn1c(=O)oc2cc(Cl)cnc21	·	–	·	·	·
Cc1ccc(-n2nnc(-c3nsc(NC(=O)c4ccccc4C)n3)c2C)cc1Cl	–	-99	–	·	·
Cc1ccc(C)c(N2CCN(C(=O)c3cccc(-n4c(C)nc5cccnc54)c3)CC2)c1	25µM	–	?	·	·
CCOC(=O)C(=CNc1ccccc1C)C(=O)OCC	–	–	–	?	–
O=C(c1cnn(-c2nccc(-c3ccco3)n2)c1C1CC1)N1CCCCC1c1cccnc1 (centres undefined)	–	·	·	·	·
CN1Cc2sc(NC(=S)NC(=O)c3ccccc3)c(C#N)c2CC1(C)C	?	-75.7	?	?	?
SMILES	FMDV inh	HCMV antiviral	Lassa entry inh	HCV inh	MARV entry inh
CC(=O)Nc1ccc(NS(=O)(=O)c2ccc(-c3cnc(C4CC4)o3)cc2)cc1	–	–	?	?	?
CN(C)CC/C=C1/c2ccccc2Sc2c(O)cc(Cl)cc21	–	–	–	?	?
Cn1c2ccc(F)cc2c2nnc(SCCN3CCCCC3)nc21	–	-86!	–	11µM	–
O=C(O)/C=C/c1ccc2ccccc2n1	·	–	–	–	?
COc1cc(C(=O)N2CCN(C3CCCCC3)CC2)cc(OC)c1OC	–	–	·	–	·
COC(=O)c1sc(N2C(=O)c3oc4ccc(C)cc4c(=O)c3C2c2ccc(OC)cc2)nc1C (centres undefined)	–	–	–	·	–
